PMC5540273 (PLoS ONE, 2017)

What was measured:
Conditions in all cases: concentration: 1 μM, replicates: in singlicate; n = 1
[1] = system: T1, BIKE
T1 construct: gene BMP2K

[2] = system: BLK
[3] = system: BMPR1A
[4] = system: BMPR1B
[5] = system: BMPR2
[6] = system: BMX
[7] = system: BRAF
[8] = system: T2, BRK
T2 construct: gene PTK6

[9] = system: BRSK1
[10] = system: BRSK2
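Also: KINOMEscan kinase panel screen.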

Row | SMILES | %Inh [1] | %Inh [2] | %Inh [3] | %Inh [4] | %Inh [5] | %Inh [6] | %Inh [7] | %Inh [8] | %Inh [9] | %Inh [10]
1 | COc1cccc(NC(=O)Nc2ccc(C)c(-c3ccc(C(=O)Nc4ccncc4)cc3)c2)c1 [GSK1398474] | 26% | 40% | 0% | 0% | 0% | 18% | 30% | 0% | 12% | 96.2%
2 | Cl.Cl.Cl.N#Cc1ccc(CCNc2nccc(-c3cccc(CN4CCNCC4)c3)n2)cc1 [GSK2137462] | 25% | 0% | 0% | 0% | 0% | 12% | 0% | 8% | 0% | 2%
3 | CCn1c(-c2c(N)noc2C)nc2cnccc21 [SB-737856] | 22% | 0% | 0% | 0% | 3% | 0% | 0% | 0% | 6% | 0%
4 | COc1ccc(CSc2nnc(-c3ccc4c(c3)CCO4)o2)cc1 | 0% | 0% | 0% | 0% | 0% | 0% | 0% | 0% | 0% | 0%
5 | Cc1ccc(NC(=O)Nc2ccc(Cl)cc2)cc1-c1ccc(C(=O)Nc2ccncc2)cc1 [GSK1398472] | 18% | 21% | 0% | 0% | 0% | 15% | 43% | 30% | 0% | 0%
